# Paper PMC7862700, “An all-to-all approach to the identification of sequence-specific readers for epigenetic DNA modifications on cytosine”
# What was measured:
# Assay in all cases: DAPPL (digital affinity profiling via proximity ligation, sequencing); 10 mM Tris-HCl pH 7.5, 50 mM NaCl, 1 mM DTT, 4% glycerol, room temperature, 30 min; GST-TFs on glutathione beads, 16-mer random dsDNA library, 0.1% formaldehyde crosslink after washing; high values mean tight binding
# FEV = biological target: T1, FEV (Homo sapiens, UniProt Q99581 1-238); details: protein: recombinant; tags: N-terminal GST; dsDNA, one strand shown
# T1 sequence: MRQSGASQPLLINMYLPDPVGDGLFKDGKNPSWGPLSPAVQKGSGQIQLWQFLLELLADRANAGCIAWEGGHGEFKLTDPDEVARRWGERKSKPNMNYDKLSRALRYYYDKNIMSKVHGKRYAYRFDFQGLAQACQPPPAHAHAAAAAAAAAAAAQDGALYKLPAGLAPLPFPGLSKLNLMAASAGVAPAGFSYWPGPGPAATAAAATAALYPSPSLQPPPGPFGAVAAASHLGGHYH
# Procedure, shortened: (§1)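 Human transcription factors were made in yeast as GST fusions, captured on glutathione beads and barcoded with DNA. With a tag-only sample included, the pool was incubated with 200 nmole of a random double-stranded 16-mer DNA library in Tris/NaCl/DTT/glycerol buffer at room temperature for 30 min, then crosslinked with 0.1% formaldehyde after washing, ligated by proximity, amplified and sequenced. For binding signal, each hexamer's read frequency for a factor is divided by its frequency for the tag-only sample.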
# ETV5 = ETV5 (Homo sapiens, UniProt P41161 1-510); details: protein: recombinant; tags: N-terminal GST; dsDNA, one strand shown
# Chain of ETV5 (P41161 whole entry): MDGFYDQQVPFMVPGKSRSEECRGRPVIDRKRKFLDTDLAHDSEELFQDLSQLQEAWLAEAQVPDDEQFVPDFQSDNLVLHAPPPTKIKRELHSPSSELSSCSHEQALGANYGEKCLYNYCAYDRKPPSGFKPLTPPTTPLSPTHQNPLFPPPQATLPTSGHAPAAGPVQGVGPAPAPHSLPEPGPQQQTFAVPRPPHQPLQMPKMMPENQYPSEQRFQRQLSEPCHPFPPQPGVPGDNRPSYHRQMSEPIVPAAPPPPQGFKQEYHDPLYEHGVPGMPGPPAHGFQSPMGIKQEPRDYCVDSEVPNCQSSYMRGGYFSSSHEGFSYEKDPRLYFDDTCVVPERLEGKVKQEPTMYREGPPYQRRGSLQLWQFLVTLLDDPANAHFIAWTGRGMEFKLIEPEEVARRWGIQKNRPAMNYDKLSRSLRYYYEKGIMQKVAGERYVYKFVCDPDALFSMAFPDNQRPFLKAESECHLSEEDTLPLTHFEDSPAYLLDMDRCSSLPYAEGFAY
# Procedure, shortened: as §1
# HSF1 = HSF1 (Homo sapiens, UniProt Q00613 1-529); details: protein: recombinant; tags: N-terminal GST; chain copies: 3; dsDNA, one strand shown
# Chain of HSF1 (Q00613 whole entry): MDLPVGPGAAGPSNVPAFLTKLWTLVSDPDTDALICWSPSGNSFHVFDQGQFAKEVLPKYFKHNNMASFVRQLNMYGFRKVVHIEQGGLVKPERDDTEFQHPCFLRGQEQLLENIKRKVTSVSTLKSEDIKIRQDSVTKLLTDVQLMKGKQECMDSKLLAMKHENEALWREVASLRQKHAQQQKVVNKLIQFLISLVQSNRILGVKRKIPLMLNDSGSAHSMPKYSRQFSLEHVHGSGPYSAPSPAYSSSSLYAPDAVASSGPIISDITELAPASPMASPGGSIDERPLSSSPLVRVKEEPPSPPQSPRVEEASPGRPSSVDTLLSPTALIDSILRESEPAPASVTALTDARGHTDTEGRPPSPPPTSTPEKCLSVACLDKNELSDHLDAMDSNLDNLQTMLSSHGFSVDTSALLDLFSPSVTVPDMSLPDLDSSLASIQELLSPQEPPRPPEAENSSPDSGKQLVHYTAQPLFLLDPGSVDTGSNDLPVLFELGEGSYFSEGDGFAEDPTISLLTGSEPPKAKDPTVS
# Procedure, shortened: as §1
# SPIC = biological target: T2, SPIC (Homo sapiens, UniProt Q8N5J4 1-248); details: protein: recombinant; tags: N-terminal GST; dsDNA, one strand shown
# T2 sequence: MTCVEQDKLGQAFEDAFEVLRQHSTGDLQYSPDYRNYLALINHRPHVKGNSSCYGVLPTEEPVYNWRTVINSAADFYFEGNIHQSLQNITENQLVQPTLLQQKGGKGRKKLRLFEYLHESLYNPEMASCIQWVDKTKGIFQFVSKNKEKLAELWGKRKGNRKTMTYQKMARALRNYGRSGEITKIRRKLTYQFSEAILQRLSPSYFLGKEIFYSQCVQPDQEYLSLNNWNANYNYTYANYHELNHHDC
# Procedure, shortened: as §1
# ELF4 = ELF4 (Homo sapiens, UniProt Q99607 1-663); details: protein: recombinant; tags: N-terminal GST; dsDNA, one strand shown
# Chain of ELF4 (Q99607 whole entry): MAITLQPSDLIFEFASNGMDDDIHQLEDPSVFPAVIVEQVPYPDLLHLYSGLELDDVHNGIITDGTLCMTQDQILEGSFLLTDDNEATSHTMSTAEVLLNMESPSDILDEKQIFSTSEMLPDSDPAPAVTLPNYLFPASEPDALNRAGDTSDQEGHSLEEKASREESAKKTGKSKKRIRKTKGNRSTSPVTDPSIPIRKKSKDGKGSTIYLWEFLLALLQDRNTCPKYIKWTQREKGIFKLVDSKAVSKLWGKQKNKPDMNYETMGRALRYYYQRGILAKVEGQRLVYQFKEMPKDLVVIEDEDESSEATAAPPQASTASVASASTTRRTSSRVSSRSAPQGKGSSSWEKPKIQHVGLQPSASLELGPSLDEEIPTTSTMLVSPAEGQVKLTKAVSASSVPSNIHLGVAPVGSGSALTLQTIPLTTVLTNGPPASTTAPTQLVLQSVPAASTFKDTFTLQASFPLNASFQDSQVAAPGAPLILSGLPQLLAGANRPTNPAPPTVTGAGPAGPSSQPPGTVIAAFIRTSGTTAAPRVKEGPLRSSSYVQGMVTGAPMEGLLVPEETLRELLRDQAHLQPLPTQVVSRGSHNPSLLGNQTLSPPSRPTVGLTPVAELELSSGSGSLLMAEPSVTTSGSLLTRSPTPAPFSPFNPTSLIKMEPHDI
# Procedure, shortened: as §1
# ELK4 = biological target: T3, ELK4 (Homo sapiens, UniProt P28324-2 1-405); details: protein: recombinant; tags: N-terminal GST; dsDNA, one strand shown
# T3 sequence: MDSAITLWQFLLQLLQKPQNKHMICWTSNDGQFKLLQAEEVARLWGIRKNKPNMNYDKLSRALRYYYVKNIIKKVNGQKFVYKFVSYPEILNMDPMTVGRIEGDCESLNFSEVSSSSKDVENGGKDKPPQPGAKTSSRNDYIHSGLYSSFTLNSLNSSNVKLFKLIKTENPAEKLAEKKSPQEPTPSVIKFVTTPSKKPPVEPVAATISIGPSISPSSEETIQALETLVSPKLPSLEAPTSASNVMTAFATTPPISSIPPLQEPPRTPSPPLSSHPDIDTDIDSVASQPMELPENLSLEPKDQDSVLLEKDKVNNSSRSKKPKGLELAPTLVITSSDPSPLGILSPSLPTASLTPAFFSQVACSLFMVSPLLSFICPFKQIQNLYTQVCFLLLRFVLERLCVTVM
# Procedure, shortened: as §1
# ETV2 = biological target: T4, ETV2 (Homo sapiens, UniProt O00321 1-342); details: protein: recombinant; tags: N-terminal GST; dsDNA, one strand shown
# T4 sequence: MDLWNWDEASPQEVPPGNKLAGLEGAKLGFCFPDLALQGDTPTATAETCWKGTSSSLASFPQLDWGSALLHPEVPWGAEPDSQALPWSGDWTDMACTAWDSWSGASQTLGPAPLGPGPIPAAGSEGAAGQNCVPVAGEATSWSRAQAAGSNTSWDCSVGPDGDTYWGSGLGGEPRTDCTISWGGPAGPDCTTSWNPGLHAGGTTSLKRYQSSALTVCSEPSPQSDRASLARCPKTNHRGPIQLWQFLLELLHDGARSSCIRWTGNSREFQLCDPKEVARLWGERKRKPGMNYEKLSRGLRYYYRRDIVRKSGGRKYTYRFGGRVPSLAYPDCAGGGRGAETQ
# Procedure, shortened: as §1
# ELF3 = biological target: T5, ELF3 (Homo sapiens, UniProt P78545 1-371); details: protein: recombinant; tags: N-terminal GST; dsDNA, one strand shown
# T5 sequence: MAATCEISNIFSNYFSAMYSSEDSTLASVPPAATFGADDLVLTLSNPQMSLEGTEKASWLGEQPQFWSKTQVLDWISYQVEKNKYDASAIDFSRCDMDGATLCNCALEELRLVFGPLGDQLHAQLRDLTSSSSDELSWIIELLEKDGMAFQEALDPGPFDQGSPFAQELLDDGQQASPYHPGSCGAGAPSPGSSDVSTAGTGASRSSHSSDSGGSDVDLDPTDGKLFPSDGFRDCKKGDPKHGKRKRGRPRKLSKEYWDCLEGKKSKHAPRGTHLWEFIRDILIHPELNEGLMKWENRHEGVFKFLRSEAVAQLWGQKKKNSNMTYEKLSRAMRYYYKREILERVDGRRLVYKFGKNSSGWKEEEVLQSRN
# Procedure, shortened: as §1
# CRX = CRX (Homo sapiens, UniProt O43186 1-299); details: protein: recombinant; tags: N-terminal GST; dsDNA, one strand shown
# Chain of CRX (O43186 whole entry): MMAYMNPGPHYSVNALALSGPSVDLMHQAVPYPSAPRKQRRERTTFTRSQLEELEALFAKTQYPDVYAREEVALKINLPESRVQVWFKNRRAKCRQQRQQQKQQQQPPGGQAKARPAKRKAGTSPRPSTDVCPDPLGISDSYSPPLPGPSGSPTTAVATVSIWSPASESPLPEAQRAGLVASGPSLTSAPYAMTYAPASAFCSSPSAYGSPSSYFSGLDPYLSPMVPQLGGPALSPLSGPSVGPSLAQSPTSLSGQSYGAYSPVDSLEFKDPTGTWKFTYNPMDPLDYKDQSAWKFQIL
# Procedure, shortened: as §1
# ETV1 = ETV1 (Homo sapiens, UniProt P50549 1-477); details: protein: recombinant; tags: N-terminal GST; dsDNA, one strand shown
# Chain of ETV1 (P50549 whole entry): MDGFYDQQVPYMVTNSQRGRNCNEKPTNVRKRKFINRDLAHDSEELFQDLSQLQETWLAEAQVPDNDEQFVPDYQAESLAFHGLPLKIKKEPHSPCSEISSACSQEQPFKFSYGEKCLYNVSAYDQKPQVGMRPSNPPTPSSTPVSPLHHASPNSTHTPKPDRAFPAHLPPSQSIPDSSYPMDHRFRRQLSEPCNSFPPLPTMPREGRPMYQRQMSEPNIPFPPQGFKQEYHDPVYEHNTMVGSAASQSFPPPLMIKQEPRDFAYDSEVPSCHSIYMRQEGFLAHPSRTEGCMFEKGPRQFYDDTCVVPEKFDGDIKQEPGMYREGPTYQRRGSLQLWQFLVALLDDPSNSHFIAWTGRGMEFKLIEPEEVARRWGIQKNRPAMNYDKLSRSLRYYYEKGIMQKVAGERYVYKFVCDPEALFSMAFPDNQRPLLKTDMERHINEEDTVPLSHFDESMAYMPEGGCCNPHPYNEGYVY
# Procedure, shortened: as §1
# ERF = biological target: T6, ERF (Homo sapiens, UniProt P50548 1-548); details: protein: recombinant; tags: N-terminal GST; dsDNA, one strand shown
# T6 sequence: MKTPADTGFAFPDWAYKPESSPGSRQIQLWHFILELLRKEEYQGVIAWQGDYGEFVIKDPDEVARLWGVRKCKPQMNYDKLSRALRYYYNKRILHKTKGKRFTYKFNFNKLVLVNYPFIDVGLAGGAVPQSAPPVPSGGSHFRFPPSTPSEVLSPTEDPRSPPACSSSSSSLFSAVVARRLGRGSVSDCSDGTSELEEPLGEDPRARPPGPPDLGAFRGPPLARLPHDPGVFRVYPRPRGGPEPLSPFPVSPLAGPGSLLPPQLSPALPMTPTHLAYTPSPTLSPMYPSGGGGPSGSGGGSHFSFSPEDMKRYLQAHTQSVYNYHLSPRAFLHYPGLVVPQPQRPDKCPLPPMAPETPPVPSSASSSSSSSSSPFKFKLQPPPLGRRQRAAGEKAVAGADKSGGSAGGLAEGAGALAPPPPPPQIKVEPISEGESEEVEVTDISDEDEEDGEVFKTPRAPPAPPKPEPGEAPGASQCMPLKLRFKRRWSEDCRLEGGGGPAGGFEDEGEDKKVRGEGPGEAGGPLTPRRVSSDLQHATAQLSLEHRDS
# Procedure, shortened: as §1
# ETV3L = biological target: T7, ETV3L (Homo sapiens, UniProt Q6ZN32 1-361); details: protein: recombinant; tags: N-terminal GST; dsDNA, one strand shown
# T7 sequence: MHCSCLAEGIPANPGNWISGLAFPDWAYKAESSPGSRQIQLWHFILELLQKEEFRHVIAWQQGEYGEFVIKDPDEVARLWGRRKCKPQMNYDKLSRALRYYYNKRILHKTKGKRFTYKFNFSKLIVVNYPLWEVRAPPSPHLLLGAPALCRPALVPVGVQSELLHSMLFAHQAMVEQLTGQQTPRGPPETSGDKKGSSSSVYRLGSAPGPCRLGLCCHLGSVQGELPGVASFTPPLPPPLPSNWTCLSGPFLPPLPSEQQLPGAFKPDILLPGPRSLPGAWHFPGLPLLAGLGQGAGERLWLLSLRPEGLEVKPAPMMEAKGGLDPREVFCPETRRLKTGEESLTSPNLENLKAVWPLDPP
# Procedure, shortened: as §1
# ETS2 = biological target: T8, ETS2 (Homo sapiens, UniProt P15036 1-469); details: protein: recombinant; tags: N-terminal GST; dsDNA, one strand shown
# T8 sequence: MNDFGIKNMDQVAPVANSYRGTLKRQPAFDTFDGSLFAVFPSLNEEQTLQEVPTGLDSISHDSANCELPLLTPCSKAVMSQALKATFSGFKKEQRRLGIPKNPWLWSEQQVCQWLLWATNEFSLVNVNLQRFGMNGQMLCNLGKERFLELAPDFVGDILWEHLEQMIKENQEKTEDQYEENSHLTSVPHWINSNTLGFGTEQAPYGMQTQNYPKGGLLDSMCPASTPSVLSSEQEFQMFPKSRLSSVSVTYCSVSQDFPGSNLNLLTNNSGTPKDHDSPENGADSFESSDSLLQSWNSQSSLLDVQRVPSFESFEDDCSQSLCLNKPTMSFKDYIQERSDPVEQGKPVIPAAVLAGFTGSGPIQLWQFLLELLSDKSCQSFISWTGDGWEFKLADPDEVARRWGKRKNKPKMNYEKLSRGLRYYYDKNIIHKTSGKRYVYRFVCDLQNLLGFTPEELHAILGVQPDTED
# Procedure, shortened: as §1
# SPDEF = biological target: T9, SPDEF (Homo sapiens, UniProt O95238 1-335); details: protein: recombinant; tags: N-terminal GST; dsDNA, one strand shown
# T9 sequence: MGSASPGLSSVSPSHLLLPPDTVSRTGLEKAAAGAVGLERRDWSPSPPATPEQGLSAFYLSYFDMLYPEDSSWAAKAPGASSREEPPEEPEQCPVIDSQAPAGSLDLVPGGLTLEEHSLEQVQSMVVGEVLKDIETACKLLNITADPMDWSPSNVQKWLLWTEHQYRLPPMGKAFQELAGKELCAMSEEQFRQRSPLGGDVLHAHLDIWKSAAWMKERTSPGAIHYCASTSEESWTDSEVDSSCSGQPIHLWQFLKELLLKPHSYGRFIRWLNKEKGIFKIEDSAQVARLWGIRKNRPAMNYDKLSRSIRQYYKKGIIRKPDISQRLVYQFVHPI
# Procedure, shortened: as §1
# ETV7 = biological target: T10, ETV7 (Homo sapiens, UniProt Q9Y603 1-341); details: protein: recombinant; tags: N-terminal GST; dsDNA, one strand shown
# T10 sequence: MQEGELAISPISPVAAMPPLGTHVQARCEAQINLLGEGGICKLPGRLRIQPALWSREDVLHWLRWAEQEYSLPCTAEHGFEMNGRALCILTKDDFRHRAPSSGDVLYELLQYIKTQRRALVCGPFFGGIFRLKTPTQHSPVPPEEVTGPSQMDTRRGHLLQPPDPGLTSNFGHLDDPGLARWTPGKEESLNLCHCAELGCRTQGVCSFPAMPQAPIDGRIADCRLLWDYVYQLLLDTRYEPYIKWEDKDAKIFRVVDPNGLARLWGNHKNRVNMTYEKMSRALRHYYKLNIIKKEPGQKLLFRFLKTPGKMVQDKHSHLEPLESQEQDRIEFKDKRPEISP
# Procedure, shortened: as §1
# ELF5 = biological target: T11, ELF5 (Homo sapiens, UniProt Q9UKW6-2 1-255); details: protein: recombinant; tags: N-terminal GST; dsDNA, one strand shown
# T11 sequence: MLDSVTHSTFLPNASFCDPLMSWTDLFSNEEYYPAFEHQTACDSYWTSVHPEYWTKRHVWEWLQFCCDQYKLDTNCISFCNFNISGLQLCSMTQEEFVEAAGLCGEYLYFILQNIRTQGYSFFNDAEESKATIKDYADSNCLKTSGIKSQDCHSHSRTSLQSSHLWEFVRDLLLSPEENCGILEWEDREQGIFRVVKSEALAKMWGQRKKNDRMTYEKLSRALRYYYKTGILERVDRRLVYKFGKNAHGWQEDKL
# Procedure, shortened: as §1
# ETV3 = biological target: T12, ETV3 (Homo sapiens, UniProt P41162-2 1-143); details: protein: recombinant; tags: N-terminal GST; dsDNA, one strand shown
# T12 sequence: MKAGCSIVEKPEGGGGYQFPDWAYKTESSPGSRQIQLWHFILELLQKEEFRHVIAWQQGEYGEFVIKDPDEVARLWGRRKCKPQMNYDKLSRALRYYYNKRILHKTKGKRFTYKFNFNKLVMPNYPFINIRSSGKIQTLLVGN
# Procedure, shortened: as §1
# ETV6 = ETV6 (Homo sapiens, UniProt P41212 1-452); details: protein: recombinant; tags: N-terminal GST; dsDNA, one strand shown
# Chain of ETV6 (P41212 whole entry): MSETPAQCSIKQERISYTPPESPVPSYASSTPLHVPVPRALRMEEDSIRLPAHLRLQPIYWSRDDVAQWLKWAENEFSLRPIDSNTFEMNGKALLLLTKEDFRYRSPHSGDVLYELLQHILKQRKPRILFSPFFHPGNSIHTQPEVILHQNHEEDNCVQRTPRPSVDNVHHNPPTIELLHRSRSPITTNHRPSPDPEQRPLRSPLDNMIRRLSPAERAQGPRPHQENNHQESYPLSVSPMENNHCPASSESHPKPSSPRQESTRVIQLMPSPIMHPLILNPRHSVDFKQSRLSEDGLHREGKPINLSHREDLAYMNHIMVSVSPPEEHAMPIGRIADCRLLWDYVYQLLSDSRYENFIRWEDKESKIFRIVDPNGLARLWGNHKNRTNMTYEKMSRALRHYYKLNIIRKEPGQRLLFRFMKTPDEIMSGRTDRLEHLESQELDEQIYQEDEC
# Procedure, shortened: as §1
sequence,measurement,setting,value
ATCACC,binding signal,FEV,"1.09 fold enrichment (6-mer frequency, TF over GST control)"
same,binding signal,ETV5,"1.11 fold enrichment (6-mer frequency, TF over GST control)"
same,binding signal,HSF1,"1.05 fold enrichment (6-mer frequency, TF over GST control)"
same,binding signal,SPIC,"1.1 fold enrichment (6-mer frequency, TF over GST control)"
same,binding signal,ELF4,"1.22 fold enrichment (6-mer frequency, TF over GST control)"
same,binding signal,ELK4,"1.07 fold enrichment (6-mer frequency, TF over GST control)"
same,binding signal,ETV2,"1.03 fold enrichment (6-mer frequency, TF over GST control)"
same,binding signal,ELF3,"1.17 fold enrichment (6-mer frequency, TF over GST control)"
same,binding signal,CRX,"1.14 fold enrichment (6-mer frequency, TF over GST control)"
same,binding signal,ETV1,"1.1 fold enrichment (6-mer frequency, TF over GST control)"
same,binding signal,ERF,"1.13 fold enrichment (6-mer frequency, TF over GST control)"
same,binding signal,ETV3L,"1.17 fold enrichment (6-mer frequency, TF over GST control)"
same,binding signal,ETS2,"1.05 fold enrichment (6-mer frequency, TF over GST control)"
same,binding signal,SPDEF,"1.12 fold enrichment (6-mer frequency, TF over GST control)"
same,binding signal,ETV7,"1 fold enrichment (6-mer frequency, TF over GST control)"
same,binding signal,ELF5,"1.01 fold enrichment (6-mer frequency, TF over GST control)"
same,binding signal,ETV3,"1.12 fold enrichment (6-mer frequency, TF over GST control)"
same,binding signal,ETV6,"1.06 fold enrichment (6-mer frequency, TF over GST control)"
